Laboratory results from PubChem BioAssay AID1159580 (chemical genetic matrix, 2015).
About 2,000 (36%) of roughly 5,500 compounds were called active. About 18% were inconclusive and are not listed. No stated cut-off is given here; in the data, active means normalized growth mostly below about 0.91 (no sharp cut-off); inconclusive means no clear call, values can overlap the other calls; inactive means mostly above about 0.92. The list shows a part of the results.

Assay: chemical genetic growth profiling, strain panel (AID 1159580);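 further: tested at 20 µM; growth read once vehicle control cultures reached saturation at 30 °C; 1 = growth at the plate median or of vehicle wells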
Conditions: S. cerevisiae deletion strains, growth OD

Measured: normalized growth

COc1ccc(C(CC(=O)c2ccccc2)Sc2ccccc2N)cc1OC (stereo unspecified)
inactive: locus YAR019C, strain CDC15, stronger effect = lower value 0.977 | locus YBL105C, strain PKC1, stronger effect = lower value 0.971 | locus YBR135W, strain CKS1, stronger effect = lower value 0.98 | locus YBR136W, strain MEC1, stronger effect = lower value 0.972 | locus YBR160W, strain CDC28, stronger effect = lower value 0.98 | locus YDL017W, strain CDC7, stronger effect = lower value 0.972 | locus YDL028C, strain MPS1, stronger effect = lower value 0.979 | locus YDL101C, strain DUN1, stronger effect = lower value 0.976 | locus YDL108W, strain KIN28, stronger effect = lower value 0.974 | locus YDL132W, strain cdc53, stronger effect = lower value 0.987 | locus YDL214C, strain PRR2, stronger effect = lower value 0.948 | locus YDR052C, strain DBF4, stronger effect = lower value 0.974 | locus YDR054C, strain cdc34, stronger effect = lower value 0.971 | locus YDR226W, strain ADK1, stronger effect = lower value 0.979 | locus YDR477W, strain SNF1, stronger effect = lower value 0.958 | locus YER123W, strain YCK3, stronger effect = lower value 0.935 | locus YER133W, strain GLC7, stronger effect = lower value 0.954 | locus YFL009W, strain cdc4, stronger effect = lower value 0.981 | locus YFL029C, strain CAK1, stronger effect = lower value 0.966 | locus YFR003C, strain YPI1, stronger effect = lower value 0.972 | locus YFR019W, strain FAB1, stronger effect = lower value 0.963 | locus YFR028C, strain CDC14, stronger effect = lower value 0.967 | locus YGR040W, strain KSS1, stronger effect = lower value 0.946 | locus YGR052W, strain FMP48, stronger effect = lower value 1.02 | locus YGR092W, strain DBF2, stronger effect = lower value 0.959 | locus YHR030C, strain SLT2, stronger effect = lower value 0.921 | locus YHR079C, strain IRE1, stronger effect = lower value 0.95 | locus YHR082C, strain KSP1, stronger effect = lower value 0.985 | locus YHR205W, strain SCH9, stronger effect = lower value 0.935 | locus YIL147C, strain SLN1, stronger effect = lower value 0.965 | locus YJL095W, strain BCK1, stronger effect = lower value 0.947 | locus YJL128C, strain PBS2, stronger effect = lower value 0.944 | locus YJL157C, strain FAR1, stronger effect = lower value 0.965 | locus YJR016C, strain ILV3, stronger effect = lower value 0.985 | locus YJR066W, strain TOR1 (second series), stronger effect = lower value 1 | locus YJR066W, strain TOR1, stronger effect = lower value 0.955 | locus YKL048C, strain ELM1, stronger effect = lower value 0.977 | locus YKL067W, strain YNK1, stronger effect = lower value 0.946 | locus YKL101W, strain HSL1, stronger effect = lower value 0.927 | locus YKL193C, strain SDS22, stronger effect = lower value 0.979 | locus YKL203C, strain TOR2, stronger effect = lower value 0.99 | locus YLR113W, strain HOG1, stronger effect = lower value 0.898 | locus YLR133W, strain CKI1, stronger effect = lower value 0.952 | locus YLR403W, strain SFP1, stronger effect = lower value 0.934 | locus YML070W, strain DAK1, stronger effect = lower value 0.941 | locus YMR001C, strain CDC5, stronger effect = lower value 0.965 | locus YMR205C, strain PFK2 (second series), stronger effect = lower value 0.958 | locus YMR277W, strain FCP1, stronger effect = lower value 0.983 | locus YNL006W, strain LST8, stronger effect = lower value 0.984 | locus YNL020C, strain ARK1, stronger effect = lower value 0.961 | locus YNL161W, strain CBK1, stronger effect = lower value 0.978 | locus YNL183C, strain NPR1, stronger effect = lower value 0.966 | locus YNL207W, strain RIO2, stronger effect = lower value 0.975 | locus YNL222W, strain SSU72, stronger effect = lower value 0.979 | locus YNL307C, strain MCK1 (second series), stronger effect = lower value 0.974 | locus YOL078W, strain AVO1, stronger effect = lower value 0.98 | locus YOL136C, strain PFK27, stronger effect = lower value 0.955 | locus YOR061W, strain CKA2, stronger effect = lower value 0.934 | locus YOR119C, strain RIO1, stronger effect = lower value 0.962 | locus YOR231W, strain MKK1, stronger effect = lower value 0.937 | locus YOR329C, strain SCD5, stronger effect = lower value 0.971 | locus YPL031C, strain PHO85, stronger effect = lower value 0.957 | locus YPL153C, strain RAD53, stronger effect = lower value 0.978 | locus YPL204W, strain HRR25, stronger effect = lower value 0.993 | locus YPL209C, strain IPL1, stronger effect = lower value 0.984 | locus YPL256C, strain CLN2, stronger effect = lower value 0.899 | locus YPR025C, strain CCL1, stronger effect = lower value 0.976 | locus YPR106W, strain ISR1, stronger effect = lower value 0.967 | locus YPR111W, strain DBF20, stronger effect = lower value 0.979 | strain NNK1, stronger effect = lower value 0.968 | strain TSCII, stronger effect = lower value 0.973
